Results filed as inconclusive are left out. Values without a mark were called inactive. Active and inactive are the calls of the source. Calls follow the shape of the dose curve; as a rule, active = well fitted curve in the direction sought with a large enough effect in the repeat runs; inconclusive = weak or mixed curves; inactive = no such curve, though single readings can be large; an effect the other way counts as inactive or inconclusive.
Test system: not listed separately
Assay: qHTS assay to identify small molecule agonists of the constitutive androstane receptor (CAR) signaling pathway - cell viability counter screen (AID 1224836); also: nearly all actives have a fitted effect of over 45% in size
Conditions: HepG2-CYP2B6-hCAR viability, CellTiter-Fluor, 23 h, PK11195 added to every well; series mostly up to 92.4 µM; viability change, negative = cytotoxic: at the top concentration
How it was run: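 Using CellTiter-Fluor, viability of HepG2 cells harbouring hCAR and CYP2B6-2.2kb was measured following 23 h incubation with a 15-concentration compound series plus PK11195 (0.75 uM final).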
With `CC(CC(=O)O)CC(C)(C)C` (centres undefined) the “viability change, negative = cytotoxic” value was -1.15%. Work on `Nc1ccc(/C=C/c2ccc(N)cc2S(=O)(=O)O)c(S(=O)(=O)O)c1` yielded a viability change, negative = cytotoxic of 6.71% [at 0.349 µM]. In the case of `COc1ccc(NS(=O)(=O)c2ccc(N)cc2)nn1`, the “viability change, negative = cytotoxic” value is reported as -3.55% [at 42.5 µM]. With `CCCCCCCCCCCCC1CO1` (centres undefined) the “viability change, negative = cytotoxic” value was 1.7%. For `CC(C)C(=O)c1ccccc1`, the “viability change, negative = cytotoxic” value was 2.77%. With `CCCCCCCCCCC` the “viability change, negative = cytotoxic” value was 1.37%. With `CC(Cl)COP(=O)(OCC(C)Cl)OCC(C)Cl` (centres undefined) the “viability change, negative = cytotoxic” value was 2.86%. With `CN(C)CCOCCN(C)CCO` the “viability change, negative = cytotoxic” value was 3.51%. With `CC(C)(CO)[C@@H](O)C(=O)NCCCO` the “viability change, negative = cytotoxic” value was 2.37% [at 42.5 µM]. In the case of `CC(=O)OC(C)c1ccccc1` (centres undefined), the “viability change, negative = cytotoxic” value is reported as 2.18%. With `C=CCOCC(CO)(COCC=C)COCC=C` the “viability change, negative = cytotoxic” value was 1.62% [at 42.5 µM]. For `Cc1ncc([N+](=O)[O-])n1CC(O)CCl` (centres undefined), the “viability change, negative = cytotoxic” value was 8.95% [at 42.5 µM]. With `CCCCC(CC)COC(=O)c1ccccc1` (centres undefined) the “viability change, negative = cytotoxic” value was -1.14%. With `CCN(CCO)c1cccc(C)c1` the “viability change, negative = cytotoxic” value was 5.08%. For `CN=C(NC#N)NCCSCc1csc(N=C(N)N)n1`, the “viability change, negative = cytotoxic” value was -3.06% [at 42.5 µM]. In the case of `CC1CCC(C(C)(C)S)C(=O)C1` (centres undefined), the “viability change, negative = cytotoxic” value is reported as 5.67%. In the case of `O=CN1CCOCC1`, the “viability change, negative = cytotoxic” value is reported as -0.849%. With `Cc1c(C(C)C)c(=O)n(-c2ccccc2)n1C` the “viability change, negative = cytotoxic” value was 7.63% [at 42.5 µM]. In the case of `CCCCCCCCCCCCCCCCCCN(C)C`, the “viability change, negative = cytotoxic” value is reported as 9.46% [at 42.5 µM]. With `O=C(O)CCNC(=O)c1ccccc1` the “viability change, negative = cytotoxic” value was 8.48% [at 42.5 µM]. In the case of `COc1ccc(OC)c(NC(=O)CC(C)=O)c1`, the “viability change, negative = cytotoxic” value is reported as -4.23%. In the case of `CCN(CCC#N)c1ccccc1`, the “viability change, negative = cytotoxic” value is reported as 3.97%. For `O=C(CN1CCN(Cc2ccc3c(c2)OCO3)CC1)N1c2ccccc2Sc2ccccc21`, the “viability change, negative = cytotoxic” value was -0.0104% [at 42.5 µM]. In the case of `O=C(O)c1ccccc1C(=O)Nc1ccc(S(=O)(=O)Nc2nccs2)cc1`, the “viability change, negative = cytotoxic” value is reported as 1.75% [at 42.5 µM]. In the case of `O=c1[nH]c(=O)c2ccccc2o1`, the “viability change, negative = cytotoxic” value is reported as 2.83% [at 42.5 µM]. For `CCC1COC(=O)O1` (centres undefined), the “viability change, negative = cytotoxic” value was -0.545%. In the case of `C=CCOc1cc(Cl)ccc1C(=O)NCCN(CC)CC`, the “viability change, negative = cytotoxic” value is reported as -4.2% [at 42.5 µM]. For `Cc1cccc(NC(=S)N(C)C)c1`, the “viability change, negative = cytotoxic” value was -15.4%. With `O=C(COCCOCCOCC(=O)Nc1c(I)cc(I)c(C(=O)O)c1I)Nc1c(I)cc(I)c(C(=O)O)c1I` the “viability change, negative = cytotoxic” value was 9.05% [at 42.5 µM]. In the case of `C=CCOc1c(Br)cc(Br)cc1Br`, the “viability change, negative = cytotoxic” value is reported as -1.82%. In the case of `NC(=O)NC(=O)Cc1ccccc1`, the “viability change, negative = cytotoxic” value is reported as -0.579% [at 42.5 µM]. For `FC(F)(F)/C(=N\OCC1OCCO1)c1ccc(Cl)cc1`, the “viability change, negative = cytotoxic” value was 1.87%. For `CCOc1ccc(NC(=O)OC(C)C)cc1OCC`, the “viability change, negative = cytotoxic” value was -2.82%. For `CC(=O)/C=C/c1ccco1`, the “viability change, negative = cytotoxic” value was 4.36%. In the case of `CCC(=O)OCCC(C)CCC=C(C)C` (centres undefined), the “viability change, negative = cytotoxic” value is reported as -3.26%. For `CCCCCCCCC(=O)OCC`, the “viability change, negative = cytotoxic” value was 5.25%. With `CCCCCCCCCCCCCCCCI` the viability change, negative = cytotoxic was -8.08% [at 19 µM].

Test system: not listed separately
Assay: qHTS assay to identify small molecule antagonists of the constitutive androstane receptor (CAR) signaling pathway - cell viability counter screen (AID 1224837); also: nearly all actives have a fitted effect of over 45% in size; also: potency is read from the fitted curve at half-maximal effect
Conditions: HepG2-CYP2B6-hCAR viability, CellTiter-Fluor, 23 h, co-treated with 50 nM CITCO; series mostly up to 92.4 µM; activity change, negative = cytotoxicity: at the top concentration
How it was run: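 Fluorescence from CellTiter-Fluor served as the viability signal. Human hepatoma HepG2 cells stably bearing hCAR and CYP2B6-2.2kb received compound plus CITCO (50 nM final) for 23 hr.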
In the case of `CC(CC(=O)O)CC(C)(C)C` (centres undefined), the “activity change, negative = cytotoxicity” value is reported as -7.72%. In the case of `Nc1ccc(/C=C/c2ccc(N)cc2S(=O)(=O)O)c(S(=O)(=O)O)c1`, the activity change, negative = cytotoxicity is reported as 10.1% [at 0.349 µM]. With `COc1ccc(NS(=O)(=O)c2ccc(N)cc2)nn1` the “activity change, negative = cytotoxicity” value was -5.39% [at 42.5 µM]. In the case of `CCCCCCCCCCCCC1CO1` (centres undefined), the “activity change, negative = cytotoxicity” value is reported as 1.88%. With `CC(C)C(=O)c1ccccc1` the “activity change, negative = cytotoxicity” value was 0.423%. In the case of `CCCCCCCCCCC`, the “activity change, negative = cytotoxicity” value is reported as -11.5%. For `CC(Cl)COP(=O)(OCC(C)Cl)OCC(C)Cl` (centres undefined), the “activity change, negative = cytotoxicity” value was -2.64%. With `CN(C)CCOCCN(C)CCO` the “activity change, negative = cytotoxicity” value was -1.77%. For `CC(C)(CO)[C@@H](O)C(=O)NCCCO`, the “activity change, negative = cytotoxicity” value was 1.52% [at 42.5 µM]. With `CC(=O)OC(C)c1ccccc1` (centres undefined) the “activity change, negative = cytotoxicity” value was 2.79%. With `C=CCOCC(CO)(COCC=C)COCC=C` the “activity change, negative = cytotoxicity” value was 6.33% [at 42.5 µM]. For `Cc1ncc([N+](=O)[O-])n1CC(O)CCl` (centres undefined), the “activity change, negative = cytotoxicity” value was 0.295% [at 42.5 µM]. For `CCCCC(CC)COC(=O)c1ccccc1` (centres undefined), the “activity change, negative = cytotoxicity” value was 2.33%. For `CCN(CCO)c1cccc(C)c1`, the “activity change, negative = cytotoxicity” value was 0.0251%. For `CN=C(NC#N)NCCSCc1csc(N=C(N)N)n1`, the “activity change, negative = cytotoxicity” value was -14% [at 42.5 µM]. In the case of `CC1CCC(C(C)(C)S)C(=O)C1` (centres undefined), the “activity change, negative = cytotoxicity” value is reported as 0.532%. With `O=CN1CCOCC1` the “activity change, negative = cytotoxicity” value was 0.154%. In the case of `Cc1c(C(C)C)c(=O)n(-c2ccccc2)n1C`, the “activity change, negative = cytotoxicity” value is reported as 3.25% [at 42.5 µM]. In the case of `CCCCCCCCCCCCCCCCCCN(C)C`, the “activity change, negative = cytotoxicity” value is reported as 2.32% [at 42.5 µM]. For `O=C(O)CCNC(=O)c1ccccc1`, the “activity change, negative = cytotoxicity” value was 3.31% [at 42.5 µM]. With `COc1ccc(OC)c(NC(=O)CC(C)=O)c1` the “activity change, negative = cytotoxicity” value was 0.493%. For `CCN(CCC#N)c1ccccc1`, the “activity change, negative = cytotoxicity” value was 1.7%. In the case of `O=C(CN1CCN(Cc2ccc3c(c2)OCO3)CC1)N1c2ccccc2Sc2ccccc21`, the “activity change, negative = cytotoxicity” value is reported as 3.24% [at 42.5 µM]. In the case of `O=C(O)c1ccccc1C(=O)Nc1ccc(S(=O)(=O)Nc2nccs2)cc1`, the “activity change, negative = cytotoxicity” value is reported as -2.32% [at 42.5 µM]. In the case of `O=c1[nH]c(=O)c2ccccc2o1`, the “activity change, negative = cytotoxicity” value is reported as 4.66% [at 42.5 µM]. In the case of `CCC1COC(=O)O1` (centres undefined), the “activity change, negative = cytotoxicity” value is reported as 0.187%. In the case of `C=CCOc1cc(Cl)ccc1C(=O)NCCN(CC)CC`, the “activity change, negative = cytotoxicity” value is reported as -5.57% [at 42.5 µM]. For `Cc1cccc(NC(=S)N(C)C)c1`, the Potency was 61.1 µM (active). In the case of `O=C(COCCOCCOCC(=O)Nc1c(I)cc(I)c(C(=O)O)c1I)Nc1c(I)cc(I)c(C(=O)O)c1I`, the “activity change, negative = cytotoxicity” value is reported as 14.8% [at 42.5 µM]. For `C=CCOc1c(Br)cc(Br)cc1Br`, the “activity change, negative = cytotoxicity” value was -0.518%. In the case of `NC(=O)NC(=O)Cc1ccccc1`, the “activity change, negative = cytotoxicity” value is reported as -6.86% [at 42.5 µM]. With `FC(F)(F)/C(=N\OCC1OCCO1)c1ccc(Cl)cc1` the “activity change, negative = cytotoxicity” value was 4.57%. In the case of `CCOc1ccc(NC(=O)OC(C)C)cc1OCC`, the “activity change, negative = cytotoxicity” value is reported as -1.79%. For `CC(=O)/C=C/c1ccco1`, the “activity change, negative = cytotoxicity” value was -0.327%. For `CCC(=O)OCCC(C)CCC=C(C)C` (centres undefined), the “activity change, negative = cytotoxicity” value was -0.898%. For `CCCCCCCCC(=O)OCC`, the “activity change, negative = cytotoxicity” value was 1.06%. Work on `CCCCCCCCCCCCCCCCI` yielded an activity change, negative = cytotoxicity of -13% [at 19 µM].

Target: Nuclear receptor subfamily 1 group I member 3 (Homo sapiens) (UniProt Q14994)
Sequence (Q14994 whole entry, looked up): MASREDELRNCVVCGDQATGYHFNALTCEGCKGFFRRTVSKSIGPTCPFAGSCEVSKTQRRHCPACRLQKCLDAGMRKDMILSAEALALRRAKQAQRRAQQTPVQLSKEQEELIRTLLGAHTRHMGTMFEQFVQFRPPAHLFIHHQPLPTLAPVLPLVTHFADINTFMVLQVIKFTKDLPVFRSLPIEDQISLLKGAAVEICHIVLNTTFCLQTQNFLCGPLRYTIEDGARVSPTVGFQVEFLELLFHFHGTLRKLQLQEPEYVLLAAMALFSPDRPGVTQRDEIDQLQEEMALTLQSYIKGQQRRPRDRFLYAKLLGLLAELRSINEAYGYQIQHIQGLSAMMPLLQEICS
Assay: qHTS assay to identify small molecule antagonists of the constitutive androstane receptor (CAR) signaling pathway (AID 1224838);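 also: HepG2 cells stably expressing hCAR with CYP2B6 luciferase reporter stimulated by CITCO; nearly all actives have a fitted effect of over 40% in size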
Conditions: HepG2-CYP2B6-hCAR luciferase, CITCO-stimulated, 24 h; series mostly up to 92.4 µM; activity, negative = inhibition: at the top concentration
How it was run: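 Quantitative HTS in double-stable HepG2-CYP2B6-hCAR cells. After 4 h plating, cells get compound (15 concentrations) and CITCO at 50 nM final, incubate 24 h at 37 C, then ONE-Glo luminescence is read.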
For `CC(CC(=O)O)CC(C)(C)C` (centres undefined), the “activity, negative = inhibition” value was 6.12%. For `Nc1ccc(/C=C/c2ccc(N)cc2S(=O)(=O)O)c(S(=O)(=O)O)c1`, the activity, negative = inhibition was -20.1% [at 0.349 µM]. With `CCCCCCCCCCCCC1CO1` (centres undefined) the “activity, negative = inhibition” value was -13.7%. In the case of `CCCCCCCCCCC`, the “activity, negative = inhibition” value is reported as 22.9%. For `CC(Cl)COP(=O)(OCC(C)Cl)OCC(C)Cl` (centres undefined), the “activity, negative = inhibition” value was -0.44%. For `CC(=O)OC(C)c1ccccc1` (centres undefined), the “activity, negative = inhibition” value was 6.22%. For `C=CCOCC(CO)(COCC=C)COCC=C`, the “activity, negative = inhibition” value was 13.9% [at 42.5 µM]. With `Cc1ncc([N+](=O)[O-])n1CC(O)CCl` (centres undefined) the “activity, negative = inhibition” value was 9.26% [at 42.5 µM]. In the case of `CCCCC(CC)COC(=O)c1ccccc1` (centres undefined), the “activity, negative = inhibition” value is reported as 21.5%. For `CCN(CCO)c1cccc(C)c1`, the “activity, negative = inhibition” value was 49.8%. With `Cc1c(C(C)C)c(=O)n(-c2ccccc2)n1C` the “activity, negative = inhibition” value was 54.5% [at 42.5 µM]. In the case of `COc1ccc(OC)c(NC(=O)CC(C)=O)c1`, the “activity, negative = inhibition” value is reported as 46.5%. In the case of `CCN(CCC#N)c1ccccc1`, the “activity, negative = inhibition” value is reported as 39.9%. With `O=C(CN1CCN(Cc2ccc3c(c2)OCO3)CC1)N1c2ccccc2Sc2ccccc21` the “activity, negative = inhibition” value was 3.48% [at 42.5 µM]. In the case of `O=C(O)c1ccccc1C(=O)Nc1ccc(S(=O)(=O)Nc2nccs2)cc1`, the “activity, negative = inhibition” value is reported as -4.76% [at 42.5 µM]. In the case of `C=CCOc1cc(Cl)ccc1C(=O)NCCN(CC)CC`, the “activity, negative = inhibition” value is reported as 36.9% [at 42.5 µM]. In the case of `C=CCOc1c(Br)cc(Br)cc1Br`, the “activity, negative = inhibition” value is reported as 56.4%. For `FC(F)(F)/C(=N\OCC1OCCO1)c1ccc(Cl)cc1`, the “activity, negative = inhibition” value was 0.884%. In the case of `CCOc1ccc(NC(=O)OC(C)C)cc1OCC`, the “activity, negative = inhibition” value is reported as -3.74%. With `CCC(=O)OCCC(C)CCC=C(C)C` (centres undefined) the “activity, negative = inhibition” value was -1.15%.

From PubChem BioAssay (Tox21)
% is scaled to controls: 0 for no effect and ±100 for the full control effect.
